# PubChem BioAssay
# Results filed as inconclusive are left out. Calls of active or inactive are those of the source. Unless noted, the rule behind the calls is not given here.
# How the values were obtained:
# [1] = target: ATP-dependent translocase ABCB1 (Homo sapiens) (UniProt P08183); test: P-glycoprotein substrate transport blockade – cell-based (AID 377; in the data active = fluorescence slope change above about 50%); details: MDR1-expressing cells, fluorescent substrate accumulation slope; stronger effect = higher value; concentration not given here
# Chain of ATP-dependent translocase ABCB1 (Homo sapiens) (P08183 whole entry, looked up): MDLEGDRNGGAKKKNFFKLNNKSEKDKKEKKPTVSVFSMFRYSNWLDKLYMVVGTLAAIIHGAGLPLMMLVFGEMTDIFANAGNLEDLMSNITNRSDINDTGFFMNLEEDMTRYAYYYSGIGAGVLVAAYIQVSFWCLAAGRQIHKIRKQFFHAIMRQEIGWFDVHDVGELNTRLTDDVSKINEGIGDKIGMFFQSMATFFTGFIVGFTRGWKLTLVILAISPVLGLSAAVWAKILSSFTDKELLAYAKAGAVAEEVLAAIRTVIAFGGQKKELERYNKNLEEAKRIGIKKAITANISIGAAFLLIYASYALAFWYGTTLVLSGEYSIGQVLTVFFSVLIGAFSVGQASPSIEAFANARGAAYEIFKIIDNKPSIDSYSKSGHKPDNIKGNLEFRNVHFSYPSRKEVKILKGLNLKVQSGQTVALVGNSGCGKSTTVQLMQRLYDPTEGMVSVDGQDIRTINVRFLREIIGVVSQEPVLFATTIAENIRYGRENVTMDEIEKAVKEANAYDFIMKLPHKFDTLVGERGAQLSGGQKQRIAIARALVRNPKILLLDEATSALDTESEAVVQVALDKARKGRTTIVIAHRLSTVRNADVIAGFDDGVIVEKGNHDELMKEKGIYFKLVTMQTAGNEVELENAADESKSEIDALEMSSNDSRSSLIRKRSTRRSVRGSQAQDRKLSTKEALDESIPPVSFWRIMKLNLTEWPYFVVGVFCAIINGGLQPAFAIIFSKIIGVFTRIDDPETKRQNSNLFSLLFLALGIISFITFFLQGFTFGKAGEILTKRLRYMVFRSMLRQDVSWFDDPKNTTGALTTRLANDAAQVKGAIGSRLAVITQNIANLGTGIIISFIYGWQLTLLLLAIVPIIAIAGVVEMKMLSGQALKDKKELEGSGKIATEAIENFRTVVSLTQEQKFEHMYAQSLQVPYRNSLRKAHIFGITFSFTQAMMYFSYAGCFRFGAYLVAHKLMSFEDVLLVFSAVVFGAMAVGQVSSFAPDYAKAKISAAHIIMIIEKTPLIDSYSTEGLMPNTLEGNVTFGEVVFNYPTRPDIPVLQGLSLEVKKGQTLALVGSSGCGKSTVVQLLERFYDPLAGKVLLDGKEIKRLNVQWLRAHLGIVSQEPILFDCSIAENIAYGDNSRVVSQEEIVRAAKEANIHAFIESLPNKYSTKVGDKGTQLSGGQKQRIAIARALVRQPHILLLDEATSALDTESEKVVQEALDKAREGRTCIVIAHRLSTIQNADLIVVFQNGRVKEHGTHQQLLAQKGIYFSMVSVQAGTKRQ
# [2] = compounds altering circadian rhythm period length – cell-based, LOPAC library, luminescence reporter (AID 2774); details: circadian reporter cells, at 7 µM, actives lie on both sides;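 note: values are relative to mean of DMSO wells on each plate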
# [3] = system: Hepatitis C virus NS3 helicase; test: blockers of NS3h binding to ssDNA – biochemical, fluorescence polarization, LOPAC1280 library, primary screen (AID 687035; in the data active = inhibition above about 37%); details: Purified HCV NS3 helicase, Cy5-dT15 ssDNA binding fluorescence polarization; stronger effect = higher value; concentration not given here
# [4] = compounds altering Cy5-DNA-NS3h complex signal – biochemical, LOPAC1280, artefact control for HCV NS3 helicase inhibitor project (AID 687037); details: Cy5-DNA-NS3h complex fluorescence interference counterscreen
# [5] = compounds altering viability of human ES cells (AID 493140); details: human embryonic stem cell survival screen; stronger effect = higher value;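 note: cells exposed to compounds for four days before counting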
# [6] = P. berghei load reduction in hepatocytes – cell-based, HepG2, luciferase luminescence, HepG2 viability, primary screen (AID 624349; in the data active = parasite load remaining mostly below about 12%, no sharp cut-off; inactive = mostly above about 10%;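 note: 100% = mean of DMSO negative control wells on the same plate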); details: P. berghei liver stage in HepG2, luciferase luminescence, concentration not given here; parasite load remaining: stronger effect = lower value; viability: measured here: HepG2 viability without parasites
# [7] = liver-stage malaria parasite load reduction – cell-based, known kinase inhibitor set, luminescence, hepatoma host viability (AID 624392); details: Plasmodium liver stage in hepatoma cells, luciferase luminescence, concentration not given here; liver cell % of control: measured here: host liver cell viability; parasite % of control: stronger effect = lower value;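 note: infected cells incubated roughly two days before readout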
# [8] = system: Neuropilin-2 / VEGF-C interaction (human); test: small molecules blocking Neuropilin-2/VEGF-C interaction – biochemical, microplate binding format, z-score (AID 743281); details: microplate NRP2/VEGF-C binding assay; stronger effect = lower value
structure (smiles),measurement,setting,value
C[C@H](N)[C@@H](O)c1ccc(O)c(O)c1,fluorescence slope change,[1],17.7% (inactive)
COc1cc(CC(C)N)c(OC)cc1I (configuration not stated),period change,[2],-0.11 h (inactive)
same,inhibition,[3],-3% (inactive)
same,fluorescence ratio (interference),[4],1 (inactive)
CCN(CC)C(=O)N[C@H]1C=C2c3cccc4[nH]cc(c34)C[C@H]2N(C)C1,fluorescence slope change,[1],136% (active)
same,period change,[2],0.33 h (inactive)
same,survival,[5],19.8 (inactive)
same,parasite load remaining,[6],92.5% (inactive)
same,viability,[6],87.9%
CN1CCc2cc3c(c4c2C1Cc1ccccc1-4)OCO3 (configuration not stated),fluorescence slope change,[1],11.3% (inactive)
CCC(C)C1OC2(C=CC1C)CC1CC(CC=C(C)C(OC3CC(OC)C(OC4CC(OC)C(O)C(C)O4)C(C)O3)C(C)C=CC=C3COC4C(O)C(C)=CC(C(=O)O1)C34O)O2 (configuration not stated),survival,[5],3.5 (inactive)
C=C1C2C[C@@]3(C4CC5C6(C3C[C@@H]2O)[C@@H](O)CC[C@@]5(C)CN(CC)[C@H]46)[C@@H]1O (some centres not stated),fluorescence slope change,[1],24.6% (inactive)
same,survival,[5],5.92 (inactive)
NCCC(O)C(=O)NC1CC(N)C(OC2OC(CN)C(O)[C@H](O)[C@@H]2N)[C@H](OC2O[C@H](CO)[C@@H](O)[C@@H]2O)[C@@H]1O (some centres not stated),fluorescence slope change,[1],51.6% (active)
same,survival,[5],4.17 (inactive)
C[C@@H]1CCC2[C@H](C)C3CC[C@@]4(O)[C@@H]5CC(=O)[C@H]6CC(=O)CC[C@]6(C)C5C[C@H]4[C@@H]3CN2C1 (some centres not stated),fluorescence slope change,[1],16.8% (inactive)
COc1cc(C(=O)OC2CC3CCC(C2)N3C)ccc1O (configuration not stated),fluorescence slope change,[1],5.8% (inactive)
same,survival,[5],1.67 (inactive)
CC1OC(OC2/C=C/C=C/C=C/C=C/CC/C=C/C=C/[C@H](C)[C@@H](O)[C@@H](C)[C@H](C)OC(=O)CC(O)CC(O)CC(O)CCC(O)C(O)C[C@]3(O)CC(O)C(C(=O)O)C(C2)O3)C(O)C(N)C1O (some centres not stated),fluorescence slope change,[1],108% (active)
same,survival,[5],8.92 (inactive)
same,parasite load remaining,[6],78.6% (inactive)
same,viability,[6],74%
CCN1C[C@]2(C)CC[C@H](OC)[C@]34C2[C@H](OC(C)=O)C2(OCO[C@@]25CC(OC)C2C[C@]3(O)C5[C@H]2OC)[C@@H]14 (some centres not stated),survival,[5],5 (inactive)
CN(C)Cc1c[nH]c2c(OCc3ccccc3)cccc12,fluorescence slope change,[1],61.1% (active)
CCN(CC)C(=O)N[C@H]1C[C@@H]2c3cccc4[nH]cc(c34)C[C@H]2N(C)C1,survival,[5],6 (inactive)
C#CC1(O)CC[C@H]2[C@@H]3CCC4=CCCC[C@@H]4[C@H]3CC[C@@]21C (some centres not stated),survival,[5],37.7 (inactive)
CCN1C[C@]2(COC)CC[C@H](OC)[C@]34C5C[C@@H]6[C@@H](OC)CC7(OCO[C@]7([C@H]13)[C@@H](O)C24)C5[C@H]6OC (some centres not stated),fluorescence slope change,[1],13% (inactive)
same,survival,[5],6.42 (inactive)
COC(C)C(O)(C(=O)OCC1=CCN2CC[C@H](O)[C@@H]12)C(C)C (some centres not stated),fluorescence slope change,[1],29% (inactive)
same,survival,[5],1.33 (inactive)
CC1O[C@@H](O[C@@H]2C=C3CCC4C(CC[C@]5(C)[C@@H](c6ccc(=O)oc6)CC[C@]45O)[C@@]3(C)CC2)C(O)[C@@H](O)[C@H]1O (some centres not stated),survival,[5],2.83 (inactive)
C[C@H]1O[C@@H](OC2CC[C@]3(C=O)[C@H]4CC[C@]5(C)[C@@H](C6=CC(=O)OC6)CC[C@@]5(O)[C@@H]4CC[C@]3(O)C2)C[C@H](O)[C@@H]1O (some centres not stated),survival,[5],1.42 (inactive)
O=S(=O)(c1c(O)c(Cl)cc(Cl)c1Cl)c1c(O)c(Cl)cc(Cl)c1Cl,parasite load remaining,[6],27.4% (inactive)
same,viability,[6],70.9%
CC[C@H]1CN2CCc3cc(OC)c(OC)cc3[C@@H]2C[C@@H]1C[C@H]1NCCc2cc(O)c(OC)cc21,survival,[5],0.333 (inactive)
same,parasite load remaining,[6],8.07% (inactive)
same,viability,[6],49.7%
NS(=O)(=O)c1ccc(-c2ccc(C=C3C(=O)NC(=S)NC3=O)o2)cc1,liver cell % of control,[7],102%
same,parasite % of control,[7],96.9% (inactive)
COC1=C[C@H]2C3=C([C@H]2C1=O)[C@@H](NC(C)=O)CCc1cc(OC)c(OC)c(OC)c13,survival,[5],13.2 (inactive)
same,parasite load remaining,[6],78.4% (inactive)
same,viability,[6],74.3%
CC(=O)O[C@@H]1CC(O[C@@H]2C(C)OC(O[C@@H]3C(C)OC(OC4CC[C@@]5(C)[C@H](CC[C@]6(C)[C@]5(C)C[C@@H](O)[C@]5(C)[C@@H](C7=CC(=O)OC7)CC[C@@]56O)C4)C[C@H]3O)C[C@H]2O)OC(C)[C@H]1OC1OC(CO)[C@@H](O)[C@@H](O)[C@@H]1O (some centres not stated),survival,[5],0.333 (inactive)
CN(C(Cc1ccc(OOSOc2cccc3cnccc23)cc1)C(=O)N1CCN(c2ccccc2)CC1)S(=O)(=O)c1cccc2cnccc12 (configuration not stated),parasite load remaining,[6],43.1% (inactive)
same,viability,[6],153%
NS(=O)(=O)c1ccc(-c2ccc(C=C3C(=O)NC(=O)NC3=O)o2)cc1,liver cell % of control,[7],104%
same,parasite % of control,[7],97.7% (inactive)
C=CCN1CC[C@]23c4c5ccc(O)c4O[C@@H]2/C(=N\N=C2\CC[C@@]4(O)C6Cc7ccc(O)c8c7[C@@]4(CCN6CC=C)[C@@H]2O8)CC[C@@]3(O)C1C5,inhibition,[3],-6% (inactive)
same,fluorescence ratio (interference),[4],0.9 (inactive)
CCCCCCCCCCCCC/C=C/[C@@H](O)[C@@H](N)COP(=O)([O-])OCC[N+](C)(C)C,survival,[5],95.8 (inactive)
CC1CC[C@]2(NC1)O[C@H]1C[C@H]3[C@@H]4CC[C@H]5C[C@@H](O)CC[C@]5(C)[C@H]4CC[C@]3(C)[C@H]1[C@@H]2C (some centres not stated),survival,[5],5.67 (inactive)
same,parasite load remaining,[6],77.7% (inactive)
same,viability,[6],73.9%
CCC[C@@H]1C[C@@H](C(=O)N[C@H]([C@@H](C)O)[C@H]2O[C@H](SC)[C@H](O)[C@@H](O)C2O)N(C)C1 (some centres not stated),survival,[5],18.3 (inactive)
O=C1NC(=O)C(=Cc2ccc(-c3ccc(S(=O)(=O)N4CCOCC4)cc3)o2)C(=O)N1,liver cell % of control,[7],98.4%
same,parasite % of control,[7],98.3% (inactive)
CCCCCCCCCCCCCCC[C@@H](O)[C@@H](N)COP(=O)(O)O,survival,[5],93.8 (inactive)
O=C1Nc2ccc3ncsc3c2/C1=C/c1cnc[nH]1,parasite load remaining,[6],86.4% (inactive)
same,viability,[6],77.5%
CC1CCC2(NC1)O[C@H]1C[C@H]3[C@@H]4CC=C5C[C@@H](O)CC[C@]5(C)[C@H]4CC[C@]3(C)[C@H]1[C@@H]2C (some centres not stated),survival,[5],4.83 (inactive)
O=P(O)(O)Cc1ccccc1,survival,[5],126 (inactive)
CC[C@@H]1/C=C\C=C\C[C@H](C)[C@@H](O)[C@@H](C)C(=O)[C@H](C)[C@@H](O)[C@H](C)C(=O)[C@H](C)[C@@H](O)[C@H](C)/C=C/C(=O)O[C@H]2[C@@H](C)[C@@H](CC1)O[C@@]1(CC[C@@H](C)[C@@H](C[C@H](C)O)O1)[C@@H]2C,outcome,[8],inactive
CCCCC[C@@H](/C=C/C=C\CCCCCCCCCC(=O)O)OO,survival,[5],112 (inactive)
CC1(C)C(C=C(Br)Br)C1C(=O)OC(C#N)c1cccc(Oc2ccccc2)c1 (configuration not stated),survival,[5],82.3 (inactive)
CN1C2CCC1CC(O)C2 (configuration not stated),survival,[5],7.58 (inactive)
same,parasite load remaining,[6],64% (inactive)
same,viability,[6],69.9%
COc1ccc(C(=O)OC2C[C@H]3CC[C@@H](C2)N3C)cc1OC (some centres not stated),survival,[5],13.3 (inactive)
same,parasite load remaining,[6],68.2% (inactive)
same,viability,[6],77.3%
CCN(CC)C(=O)N[C@@H]1CC2c3cccc4[nH]cc(c34)CC2N(C)C1 (some centres not stated),survival,[5],2.5 (inactive)
CC(C)C1C(=O)N2CCCC2C2(O)OC(NC(=O)C3CC4c5cccc6[nH]cc(c56)CC4N(C)C3)(C(C)C)C(=O)N12 (configuration not stated),survival,[5],8 (inactive)
C=CCN1CC[C@]23c4c5ccc(O)c4O[C@H]2/C(=N\NC(=O)c2ccccc2)CC[C@@]3(O)[C@H]1C5,inhibition,[3],-6% (inactive)
same,fluorescence ratio (interference),[4],0.9 (inactive)
CN1C2CC(=O)CC1C(O)C2 (configuration not stated),survival,[5],4.08 (inactive)
[Cl-].[Cl][Pt].[NH2-].[NH2-].c1ccncc1,inhibition,[3],-3% (inactive)
same,fluorescence ratio (interference),[4],0.9 (inactive)
CNS(=O)(=O)c1ccc(-c2ccc(C=C3C(=O)NC(=O)NC3=O)o2)cc1,liver cell % of control,[7],99.7%
same,parasite % of control,[7],111% (inactive)
NC(N)=NOCC[C@@H](N)C(=O)O,survival,[5],14.8 (inactive)
same,parasite load remaining,[6],70.5% (inactive)
same,viability,[6],75.6%
